# rCAG RNA binder: binders of r(CAG) RNA repeats, primary screen, biochemical, fluorescence. r(CAG) RNA repeat, TO-PRO-1 dye displacement fluorescence. inhibition, % at 3 µM. 1.3% of 370,000 active. AID 651821, 2012;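 active = inhibition above the plate cutoff, the mean of all test compounds on that plate plus 3 SD, cut at about 35% in these data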;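 also: 0% = DMSO alone and 100% = 100 µM mitoxantrone as full dye displacement; higher means more dye released from RNA so lower well fluorescence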
# MsrA inh: bovine MsrA enzyme inhibitors, primary screen, biochemical, absorbance, HTS | purified bovine MsrA, absorbance read-out | inhibition, % at 15.5 µM | 0.75% of 360,000 active | Methionine sulfoxide reductase A (Bos taurus) | AID 651718, 2012; in the data active = inhibition above about 4.5%;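 also: 0% = vehicle wells with enzyme and 100% = reference inhibitor wells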
# PG9 binder: binders of HIV-1 gp120 antibody PG9, primary screen, biochemical, TR-FRET | HIV-1 gp120 / PG9 antibody interaction | TR-FRET gp120-PG9 antibody binding | inhibition, % at 6.7 µM | 0.43% of 360,000 active; in the data active = inhibition above about 8.5%
# HGIII-sPLA2 inh: human group III sPLA2 inhibitors, primary screen, biochemical, QFRET, BODIPY PC-A2 liposome substrate. Group 3 secretory phospholipase A2 (Homo sapiens), Q9NZ20. QFRET BODIPY PC-A2 liposome hydrolysis, fluorescence. inhibition, % at 12.2 µM. 0.56% of 370,000 active. AID 743126, 2013;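 active = inhibition above mean plus 3 SD of compounds lying within the high and low control bounds, cut at about 19% in these data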;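 also: 0% = median of test compound wells and 100% = no enzyme DMSO wells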
# Target sequence (Q9NZ20 whole entry, looked up): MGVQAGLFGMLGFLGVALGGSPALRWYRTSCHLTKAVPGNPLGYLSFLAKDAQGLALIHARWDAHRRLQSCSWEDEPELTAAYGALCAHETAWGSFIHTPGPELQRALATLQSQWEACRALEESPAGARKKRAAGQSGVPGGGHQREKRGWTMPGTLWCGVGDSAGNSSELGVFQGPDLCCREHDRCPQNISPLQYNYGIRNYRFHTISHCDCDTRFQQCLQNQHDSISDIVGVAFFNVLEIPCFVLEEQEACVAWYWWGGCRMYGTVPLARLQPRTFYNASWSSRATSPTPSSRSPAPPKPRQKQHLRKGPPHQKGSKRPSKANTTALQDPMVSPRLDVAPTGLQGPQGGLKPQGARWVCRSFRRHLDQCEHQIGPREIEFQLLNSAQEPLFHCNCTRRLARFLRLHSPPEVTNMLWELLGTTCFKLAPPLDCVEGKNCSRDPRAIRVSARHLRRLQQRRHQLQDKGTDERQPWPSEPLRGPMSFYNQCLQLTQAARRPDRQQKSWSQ
# MsrA act: bovine MsrA enzyme activators, primary screen, biochemical, absorbance, HTS | activation, % at 10.6 µM | 0.3% of 360,000 active | Methionine sulfoxide reductase A (Bos taurus) | purified bovine MsrA, absorbance read-out; in the data active = activation above about 7.5%;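 also: 0% = vehicle and 100% = reference activator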
# PG9 binder conf: binders of anti-gp120 antibody PG9, confirmation, biochemical, TR-FRET. 90% of 1,500 active. shares compounds with PG9 binder. inhibition, % at 6.7 µM. TR-FRET PG9 antibody binding; in the data active = inhibition above about 9%
# PGV04 counter: binders of control antibody PGV04, counter-screen for PG9 antibody binder project, biochemical, TR-FRET, distinct HIV envelope site; shares compounds with PG9 binder; TR-FRET PGV04 antibody-gp120 binding; inhibition, % at 6.7 µM; 95% of 1,500 active; in the data active = inhibition above about 9.5%
# The depositor's hits bear a star; nt = no result given. An excerpt weighted towards active compounds, which were near 3.2% of everything screened.
SMILES,rCAG RNA binder,MsrA inh,PG9 binder,HGIII-sPLA2 inh,MsrA act,PG9 binder conf,PGV04 counter
COC(=O)C[C@@H]1CC[C@@H]2[C@@H](COc3ccc(NC(=O)Nc4ccc(F)cc4)cc3C(=O)N2C)O1,5.9,nt,nt,-8.9,nt,nt,nt
CCOc1cccc2cc(C(=O)Nc3cc(C)on3)c(=O)oc12,2.3,1.2,15.1*,5.9,-1.9,33.0*,36.7*
COc1ccc(/C=N/NC(=O)c2sc(C)nc2C)cc1,-1.2,2.0,1.1,0.4,-2.6,nt,nt
CCOC(=O)c1cc(-c2ccc(C)cc2)nc2nc(SC)[nH]c(=O)c12,5.4,0.5,24.2*,7.0,-11.8,32.5*,34.2*
Cc1ccc(N=Cc2ccc(O)cc2O)cc1F,20.8,3.6,17.2*,-0.8,-2.2,10.5*,15.5*
CCc1nonc1NC(=O)c1oc2cc(Br)ccc2c1C,4.1,0.9,18.4*,1.6,-8.5,19.8*,38.1*
COC(=O)[C@]12C[C@H](CC(=O)N3CCSCC3)C(=O)N(Cc3ccco3)C1=C[C@H](C(C)C)O[C@@H]2C1CC1,4.0,nt,nt,-4.2,nt,nt,nt
COc1ccccc1C(=O)Nc1ccc2c(C)cc(=O)oc2c1,0.1,2.2,16.9*,5.1,-4.5,20.1*,29.8*
COc1ccc2c(-c3ccccc3)cc(SCC(=O)NC3CCS(=O)(=O)C3)nc2c1 (centres undefined),0.7,2.1,22.2*,11.5,-0.7,16.0*,19.3*
Oc1ccc(C=Nc2ccc(N3CCOCC3)cc2)c(O)c1,16.8,3.0,-3.3,-0.6,-4.6,nt,nt
Cc1ccc(-n2c(SCC(=O)NN=Cc3c[nH]c4ccccc34)nnc2-c2ccccc2)cc1,10.8,nt,nt,-3.2,nt,nt,nt
COc1ccc2c(-c3ccccc3)cc(SCC(=O)NC(N)=O)nc2c1,0.8,0.7,17.1*,6.0,-3.3,28.1*,64.9*
Cn1cccc1C(=O)N1CCN(S(=O)(=O)c2ccc(Cl)s2)CC1,2.0,nt,nt,-6.4,nt,nt,nt
O=c1[nH]c2ccc(Cl)cc2c(O)c1Cc1ccccc1,1.2,4.3,9.0*,-2.0,-2.7,11.2*,13.9*
C#CCn1c(=NC(=O)c2ccc(Br)s2)sc2cccc(OC)c21,3.0,1.4,10.8*,-4.2,-2.2,15.1*,25.9*
COc1ccccc1C(=O)N/C(=C\c1cn(C)c2ccccc12)C(=O)N1CCOCC1,-1.9,2.5,-2.6,6.0,-4.3,nt,nt
O=C(NCCC1=CCCCC1)c1coc(=O)c(Br)c1,-2.1,2.1,45.9*,-4.7,-6.2,57.3*,64.1*
COc1ccccc1CNc1ncnc2cc(Cl)ccc12,0.9,-0.8,89.7*,0.4,-2.0,91.1*,92.9*
COC(=O)[C@]12C[C@H](CC(=O)N3CCN(C(=O)c4ccco4)CC3)C(=O)N(Cc3ccccc3)C1=C[C@H](C1CCCC1)O[C@@H]2C,4.5,0.7,-0.7,-11.7,nt,nt,nt
CN1C(=O)c2cc(NC(=O)C3CCOCC3)ccc2OC[C@@H]2O[C@@H](CC(=O)NCc3ccccc3F)CC[C@@H]21,0.3,nt,nt,2.0,nt,nt,nt
O=C(O)c1ccccc1CSc1nnc2c(n1)[nH]c1ccccc12,0.3,0.0,11.0*,-1.1,-2.0,20.6*,24.1*
COC(=O)c1nn(-c2ccc(C)cc2)c2nnc(Cc3ccccc3)c(=O)n12,-3.8,0.4,23.1*,4.9,-3.0,18.9*,28.0*
CCOc1cccc2cc(C(=O)NCc3ccc(OC)cc3)c(=N)oc12,-4.6,2.3,13.4*,4.1,-0.3,5.5,6.3
N[C@H](C(=O)Nc1ccc(Cl)cc1C(=O)c1ccc[nH]1)c1ccccc1,nt,nt,nt,10.1,nt,nt,nt
COc1ccc(CC(=O)N(Cc2ccccc2)c2ccccc2C(=O)Nc2cc(OC)ccc2OC)cc1,5.5,nt,nt,-2.1,nt,nt,nt
SMILES,rCAG RNA binder,MsrA inh,PG9 binder,HGIII-sPLA2 inh,MsrA act,PG9 binder conf,PGV04 counter
Nc1ccccc1-n1nc2ccc3ccccc3c2n1,5.8,0.4,-0.2,-6.6,-1.0,nt,nt
CC(C)C(N)c1csc(NC(=O)Nc2ccccc2C(C)(C)C)n1 (centres undefined),13.6,-2.4,1.0,7.3,-5.1,nt,nt
COC(=O)[C@@]1(Cc2ccccc2)[C@H]2C(=O)N(C)C(=O)[C@H]2[C@H]2CN=C(SC)N21,5.2,-0.8,-0.5,-0.5,-5.3,nt,nt
Cc1nc(-c2ccc(Br)cc2)ccc1C(=O)O,-1.0,2.4,13.8*,6.7,-3.6,23.5*,29.8*
Cn1cc(CCOCc2ccccn2)c2ccccc21,4.1,-0.7,-0.8,-7.4,nt,nt,nt
O=c1ccc(-c2n[nH]c(=S)n2-c2ccc(F)c(Cl)c2)n[nH]1,1.6,1.8,1.2,7.3,2.3,nt,nt
NS(=O)(=O)c1ccc(CCNC(=O)c2cc(-c3ccccn3)nc3ccc(Br)cc23)cc1,12.5,0.9,17.2*,0.3,-2.1,30.5*,63.2*
CCc1ccc2oc(C(=O)Nc3ccc(S(N)(=O)=O)cc3)c(C)c2c1,8.5,0.0,10.0*,-5.2,-7.2,14.6*,20.9*
COc1cccc(-c2ccc(CC[C@H]3O[C@H]4CC[C@H](CO)O[C@H]4C[C@H]3NS(C)(=O)=O)cc2)c1,2.1,nt,nt,-28.2,nt,nt,nt
O=c1oc(-c2ccccc2F)nc2c1cnn2-c1ccccc1,0.3,-0.1,20.4*,0.5,0.4,49.3*,57.9*
COc1ccc(Cl)cc1C(=O)NNC(=O)c1n[nH]c2ccccc12,1.0,0.7,10.1*,12.2,-1.9,23.6*,31.5*
CCOC(=O)[C@@]12CN(C(=O)OC(C)(C)C)CC=C1N(Cc1ccc(OC)cc1)C(=O)[C@H]2CC(=O)NCC12CC3CC(CC(C3)C1)C2,3.7,nt,nt,8.3,nt,nt,nt
COc1ccc(CCNC(=O)c2ccccc2C(=O)NCCc2ccc(OC)cc2)cc1,-8.9,0.6,-2.0,4.5,-2.3,nt,nt
CC(=O)C(=Cc1ccc(-c2ccccc2)cc1)C(=O)c1ccccc1,3.3,1.0,-1.5,-0.4,-4.7,nt,nt
Cc1ccccc1OCCC(=O)Nc1ccc2c(C)cc(=O)oc2c1,3.3,1.1,10.5*,-7.9,-3.6,14.8*,38.4*
COc1ccc(NS(=O)(=O)c2cc(N=Nc3c(O)[nH]c(=O)[nH]c3=O)ccc2OC)cc1Br,22.5,1.4,-5.5,0.6,-9.9,nt,nt
CC(=O)c1sc(Nc2ccccn2)nc1C,0.9,4.4,30.1*,-1.3,-7.3,38.5*,51.0*
COC(=O)c1ccc(N2CCOCC2)c(NC(=O)Nc2cccc(OC)c2)c1,2.1,0.9,-0.5,6.6,-0.4,nt,nt
CC(C)C(=O)NC(=S)/C=C1/N(C)c2ccccc2C1(C)C,-5.2,-0.8,0.7,-4.2,-3.5,nt,nt
O=C(CCn1c(=O)c2ccccc2n(Cc2ccccc2)c1=O)NCc1ccc2c(c1)OCO2,-2.2,-0.6,13.0*,6.6,-2.6,23.8*,41.9*
